We go through 26 compounds from PubChem BioAssay AID894 (National Center for Advancing Translational Sciences (NCATS), 2007).

Each structure is given as a SMILES string. In all, about 150,000 compounds went through this assay and about 6,500 (4.3%) were called active. Not shown: some 12% with an inconclusive outcome. The entries come from a sample that favours actives as a whole. Values without a mark were called inactive. Calls follow the shape of the dose curve; as a rule, active = well fitted inhibition curve with a large enough effect (not every such curve was filed as active); inconclusive = small, poorly fitted or top-dose-only effect, or another doubt; inactive = no such curve, though single readings can be large or run the other way.
% is scaled to controls: 0 for no effect and ±100 for the full control effect; potency is read from the fitted curve at half-maximal effect.

15-hydroxyprostaglandin dehydrogenase [NAD(+)] (Homo sapiens), sequence (P15428 whole entry, looked up): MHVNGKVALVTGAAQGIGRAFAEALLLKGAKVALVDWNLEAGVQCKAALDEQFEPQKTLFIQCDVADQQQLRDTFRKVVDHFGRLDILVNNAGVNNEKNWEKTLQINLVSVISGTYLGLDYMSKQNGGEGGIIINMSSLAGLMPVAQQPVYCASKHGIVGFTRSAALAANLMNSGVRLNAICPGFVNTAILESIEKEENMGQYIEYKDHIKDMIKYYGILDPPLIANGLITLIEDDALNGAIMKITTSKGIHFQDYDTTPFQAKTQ

This assay concerns the target 15-hydroxyprostaglandin dehydrogenase [NAD(+)] (Homo sapiens) (UniProt P15428). Kind of assay: qHTS Assay for Inhibitors of HPGD (15-Hydroxyprostaglandin Dehydrogenase). Particulars: purified HPGD, NADH fluorescence kinetic, PGE2 substrate; activity change, negative = inhibition: active compounds read low. The procedure, abridged:
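20 nM HPGD preincubated 15 min at room temperature with compound in 50 mM Tris-HCl pH 8, 0.01% Tween 20. Started with 1 mM NAD+ and 30 uM prostaglandin E2; NADH fluorescence (360/450 nm) read 5 times over 30-s intervals, last minus first.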
(Quantitative high-throughput screening tests each substance at several concentrations.)
Turning to `CN(Cc1ccccc1)C(=O)COc1ccccc1`, the activity change, negative = inhibition was -21.3%. Still for that read-out and setting: under `CC(O)c1nc2ccccc2n1Cc1ccc([N+](=O)[O-])cc1` (stereo unspecified) stands -6.78%. For the compound `O=C(c1ccc2c(c1)OCO2)N1CCOCC1`, the Potency is 14.1 µM (active). In the case of `Cc1cc(Cl)ccc1NC(=S)NCCCN1CCCC1=O`, the activity change, negative = inhibition is -1.25%. Same read-out and setting: for `COCCNc1cc(NCCOC)c([N+](=O)[O-])cc1[N+](=O)[O-]` the value was -9.02%.

Take `Cc1ccc(C(C)NC(=O)Cn2nc(C)c([N+](=O)[O-])c2C)cc1` (stereo unspecified): the activity change, negative = inhibition is -5.59%. Turning to `CCCCC1N2CC3([N+](=O)[O-])CN1CC([N+](=O)[O-])(C2)C3(C)C` (stereo unspecified), the activity change, negative = inhibition is -8.6%.

With `Cc1nc2ccc(S(=O)(=O)NC(C(=O)N3CCCCCC3)C(C)C)cc2s1` (stereo unspecified), the activity change, negative = inhibition was -2.12%. As for `CC(C)C1=CC2=CC[C@H]3[C@](C)(C(=O)O)CCC[C@]3(C)C2CC1` (stereo partly specified), the activity change, negative = inhibition is -6.95%. For the compound `COc1ccc2c(Cl)c(C(=O)NCc3ccco3)sc2c1`, the Potency is 14.1 µM (active). With `C[N+]1(CC(O)COc2ccccc2)CCN(C(=O)c2ccc([N+](=O)[O-])cc2)CC1` (stereo unspecified), the activity change, negative = inhibition was -8.27%. For `Cc1cc(-c2ccc(/C=N/n3cnnc3)o2)c([N+](=O)[O-])cc1C`, the Potency is 10 µM (active).

As to `Cc1ccc(C)c(OCC(=O)N2CCN(C(=O)c3ccco3)CC2)c1`, the activity change, negative = inhibition is 1.99%. As to `COc1ccc(NS(=O)(=O)c2ccc(NC(=O)C(C)(C(F)(F)F)C(F)(F)F)cc2)nn1`, the activity change, negative = inhibition was -19.1%. For `CCCc1nnc(NC(=O)c2cccs2)s1`, the activity change, negative = inhibition was -3.96%.

With `CN(c1ccccc1)S(=O)(=O)c1cccc(NC(=O)Cc2c(F)cccc2Cl)c1`, the activity change, negative = inhibition was -8.06%. Regarding `O=C(Cc1ccc(-c2ccccc2)cc1)NC(c1ccccc1)c1ccccc1`, the Potency was 12.6 µM (active). Turning to `CCOc1ccc(/C=N/NC(N)=S)cc1`, the activity change, negative = inhibition is -6.57%. Take `Cc1ccc(C(=O)CNc2ccc(F)cc2)cc1`: the activity change, negative = inhibition is -25.3%. With `CNC(=O)c1csc(-c2ccccc2)n1`, the activity change, negative = inhibition is -8.99%. For `COC1=CCC2([N+](=O)[O-])CN(CC(=O)O)CC1([N+](=O)[O-])C2` (stereo unspecified), the activity change, negative = inhibition is -5.2%.

As for `O=C(Nc1ccccc1)c1ccc2c(c1)OCO2`, the activity change, negative = inhibition is -29.6%. Turning to `COc1ccccc1CNc1ncnc2ccc(-c3c(C)noc3C)cc12`, the Potency was 6.31 µM (active). For the compound `COCc1c(C(=O)N/N=C/C2CC=CCC2)nnn1-c1nonc1N` (stereo unspecified), the activity change, negative = inhibition was -10.3%.

As to `CC(C)CNC(=O)COC(=O)/C=C/c1ccco1`, the activity change, negative = inhibition was -11.3%. Take `CC(C)(C)C1CCC(=NNC(=O)c2cc(-c3ccccc3)n[nH]2)CC1` (stereo unspecified): the activity change, negative = inhibition was -7.88%.
